gsp ag = qHTS for Agonist of gsp, the Etiologic Mutation Responsible for Fibrous Dysplasia/McCune-Albright Syndrome: qHTS; gsp mutant cells, cAMP HTRF, 30 min; 0.13% of 340,000 active; Potency, µM (top dose mostly 76.9 µM), for inactives: at the top dose activation (cAMP increase), usual class: activators; active = well fitted activation curve with a large enough effect; inconclusive = small, poorly fitted or top-dose-only effect, or another doubt; inactive = no such curve, though single readings can be large or run the other way; cell line not stated here;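 note: phosphodiesterase inhibitor Ro 20-1724 added with compounds to block cAMP breakdown; potency is the fitted concentration of half-maximal effect; nearly all actives have a fitted effect of over 60% in size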
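Cells stably selected in G418 were plated at 2000/well, grown 16-24 hr, then given compounds in DMSO with the PDE inhibitor […] (300 uM solution added) for 30 min at 37C; cAMP was read by HTRF.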
gsp antagonist = qHTS for Antagonists of gsp, the Etiologic Mutation Responsible for Fibrous Dysplasia/McCune-Albright Syndrome: qHTS; Potency, µM (highest dose often 76.9 µM), for the others: top-dose activity change, negative = inhibition, actives largely listed as inhibitors; AID 624288, 2012; gsp-mutant cells, cAMP HTRF, 30 min; 0.4% of 340,000 active; calls by dose curve; cell line not stated here;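 note: intracellular cAMP measured with PDE inhibitor Ro 20-1724 present during compound exposure; potency is the fitted concentration of half-maximal effect; % is set by controls: 0 for no effect and ±100 for the full control effect; nearly all actives have a fitted effect of over 65% in size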
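Cells, 2000/well, grown 16–24 h in DMEM 10% FBS with 0.5 mg/ml G418, then compounds plus […] (300 uM addition stock), 30 min at 37C. cAMP read by HTRF (cAMP-d2 and anti-cAMP antibody-K in lysis buffer) after 30 min RT.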
RXFP1 ag = qHTS Assay for Agonists of the Relaxin Receptor RXFP1. Relaxin receptor 1 (Homo sapiens), Q9HBX9. HEK293T-RXFP1 cAMP TR-FRET, 30 min; response scale: percent of porcine relaxin response, buffer zero. Potency, µM (doses to about 57.5 µM), without a hit: at the highest dose activation, actives largely listed as activators. 0.3% of 370,000 active. AID 2676, 2010; active = well fitted activation curve with a large enough effect; inconclusive = small, poorly fitted or top-dose-only effect; note: potency is the fitted concentration of half-maximal effect; % is set by controls: 0 for no effect and ±100 for the full control effect; nearly all actives have a fitted effect of over 60% in size
Target sequence (Q9HBX9 whole entry, looked up): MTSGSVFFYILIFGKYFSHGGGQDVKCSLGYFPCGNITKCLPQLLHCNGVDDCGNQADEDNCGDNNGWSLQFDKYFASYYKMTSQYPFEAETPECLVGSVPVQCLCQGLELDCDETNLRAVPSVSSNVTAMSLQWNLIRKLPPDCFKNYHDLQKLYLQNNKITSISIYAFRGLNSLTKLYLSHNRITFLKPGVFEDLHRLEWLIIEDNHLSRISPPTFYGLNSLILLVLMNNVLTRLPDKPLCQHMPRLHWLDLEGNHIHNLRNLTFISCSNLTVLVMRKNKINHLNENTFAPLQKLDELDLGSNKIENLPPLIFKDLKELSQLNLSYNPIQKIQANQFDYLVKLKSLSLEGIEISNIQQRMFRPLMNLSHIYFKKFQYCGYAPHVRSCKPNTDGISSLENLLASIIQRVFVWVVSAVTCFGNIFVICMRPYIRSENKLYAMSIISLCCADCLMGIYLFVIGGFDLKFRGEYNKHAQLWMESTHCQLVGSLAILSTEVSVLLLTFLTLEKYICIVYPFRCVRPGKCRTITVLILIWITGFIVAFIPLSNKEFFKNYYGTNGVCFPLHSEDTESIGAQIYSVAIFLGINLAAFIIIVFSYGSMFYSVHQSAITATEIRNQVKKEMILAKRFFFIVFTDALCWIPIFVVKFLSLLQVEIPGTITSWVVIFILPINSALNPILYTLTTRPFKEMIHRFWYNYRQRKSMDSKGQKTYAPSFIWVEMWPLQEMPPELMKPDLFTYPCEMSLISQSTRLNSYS
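Agonist response is measured as cAMP accumulation in an RXFP1-transfected HEK293T line under PDE4 inhibition. Values are scaled between buffer-only and 29 nM porcine relaxin, and EC50s come from standard Hill equation fits.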
RXFP1 antagonist = qHTS Assay for Antagonists of the Relaxin Receptor RXFP1. activity change, negative = inhibition, % at 57.5 µM. 0.59% of 350,000 active. Relaxin receptor 1 (Homo sapiens), Q9HBX9. HEK293-RXFP1, relaxin-stimulated cAMP HTRF, 30 min; hits give low values;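 active = activity change of -60% or lower, but not beyond a set lower limit; inconclusive = change between -60% and -40%, or beyond the set limit; inactive = change above -40%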; note: % is set by controls: 0 for no effect and ±100 for the full control effect
* = called active by the depositor; u = inconclusive; x = no result given; ! = a repeat was not active; [ ] = dose if it differs, or a comment. Shown are actives, neighbours in structure and some others; about 0.9% of the full set was active somewhere.

SMILES	gsp ag	gsp antagonist	RXFP1 ag	RXFP1 antagonist
O=C(Nc1c(C(=O)Nc2ccccc2)cnn1-c1ccccc1)c1ccco1	-35%	-12%	-2%	-5
Cc1cccc(S(=O)(=O)c2cn(C)c3cc(N4CCC(C)CC4)c(F)cc3c2=O)c1	x	x	2%	0
CC1(C)CC2(CC(c3ccccc3F)c3ccc(O)c(O)c3O2)NC(=S)N1 (stereo unspecified)	14%[15.4 µM]	-5%	-1%	-76*
CCc1ccc2oc(-c3ccc(OC)cc3)cc(=Nc3cccc(C(=O)O)c3)c2c1	16%[15.4 µM]	x	1%	-33
CC(C)c1ccc(NC(=O)c2cnn(-c3ccccc3)c2NC(=O)c2ccco2)cc1	u	40µM*	0%	-18
Cc1cc(C)n(-c2cc(C(C)(C)C)nc3c(-c4ccccc4)cnn23)n1	7%[15.4 µM]	-27%	-1%	-80*
COc1ccc(CCN2C(=O)/C(=C\c3ccco3)SC2=S)cc1OC	5%	-4%	0%	-77*
Cc1cn2c(=O)cc(COC(=O)c3cccc(NC(=O)c4ccccc4Cl)c3)nc2s1	x	x	5%	4
O=C(CCCl)NCCc1ccccc1	x	x	x	-9
Cc1ccc(S(=O)(=O)Nc2ccccc2C(N)=O)cc1	24%	9%	0%	-5
COc1ccc(NC(=O)C(C)n2nc(-c3cc(C)ccc3C)c3c(c2=O)CCCC3)cc1 (stereo unspecified)	x	x	-1%	x
CN(C)S(=O)(=O)c1ccc(Cl)c(NC(=O)CN2CCN(Cc3ccc4c(c3)OCO4)CC2)c1	10%	11µM*	3%	0
Cc1ccc(-c2cn(-c3cccc(Cl)c3)c(S(=O)(=O)CC(=O)Nc3ccccc3F)n2)cc1	x	x	4%	-64*
COc1ccc(C(=O)CCC(=O)N2CCN(c3cccc(Cl)c3)CC2)cc1	u	35µM*	1%	-12
CCN(CC)C(=O)CSc1nc(-c2ccc(C)cc2)nc2c1Cc1c(CO)cnc(C)c1O2	x	x	5%	-22
O=C(NC(Cc1c[nH]c2ccccc12)C(=O)Nc1ccc(F)c([N+](=O)[O-])c1)c1cccs1 (stereo unspecified)	1%	-2%	0%	-3
COc1cc(C(=O)Nc2nc(-c3cc(C)ccc3C)c(C)s2)ccc1OCC(=O)Nc1ccc(F)cc1	u	5%	32µM*	3
Cc1nn(-c2ccc(N3CCCC3)nn2)c(C)c1CCC(=O)N1CCN(c2ccccc2F)CC1	x	x	0%	20
CCOC(=O)N1CCN(C(=O)CCCN2C(=O)CSc3nc(C)cc(C)c32)CC1	18%	50µM*	0%	-13
CCCCC(=O)O[C@]1(C(=O)CO)[C@@H](C)C[C@H]2[C@@H]3CCC4=CC(=O)C=C[C@]4(C)[C@@]3(F)[C@@H](O)C[C@@]21C	x	x	x	-9
Cc1cccc(Nc2nc3c(s2)CCCC3)c1	-21%	-7%	7%	-22
CCN1CCc2c(sc(NC(=S)NC(=O)c3ccc(Cl)cc3)c2C(N)=O)C1	11%[15.4 µM]	-18%	-6%	-110*
CCN(CC)CCN	x	x	x	-19
CCN(CC)C(=O)CSc1nnc2c3ccccc3n(C)c2n1	7.1µM*	-9%	u	11
CCc1ccc(NC(=O)CSc2nc3n[nH]c(C)c3c(=N)n2-c2ccccc2C)cc1	x	x	16%	-19
SMILES	gsp ag	gsp antagonist	RXFP1 ag	RXFP1 antagonist
CCCS(=O)(=O)c1nc(S(=O)(=O)c2ccc(C)cc2)c(N2CC(C)OC(C)C2)s1 (stereo unspecified)	u	-7%	25%	17
COc1cc(/C=C2\SC(=S)N(Nc3ncc(C(F)(F)F)cc3Cl)C2=O)ccc1O	0%[15.4 µM]	-12%	0%	-74*
CCOCCCNC(=O)C(=O)Nc1c2c(nn1-c1ccc(OC)cc1)CSC2	x	x	-1%	-16
Cn1nnnc1SCCCNCc1cc(Cl)ccc1OCc1ccccc1	x	x	-4%	-5
COc1cccc(CCNC(=O)c2c(O)nc3ccccn3c2=O)c1	x	x	12%	x
CCN(CC)S(=O)(=O)c1ccc2c(c1)N(CC(=O)NCCCN1CCN(c3cc(Cl)ccc3C)CC1)C(=O)CO2	x	x	0%	x
CCC(=O)c1ccc(OCC(O)Cn2c(C)nc3ccccc32)cc1 (stereo unspecified)	28µM*	-39%	3%	-16
O=[N+]([O-])c1cccc(S(=O)(=O)Nc2ccc(-c3ccc(N4CCOCC4)nn3)cc2)c1	-12%[15.4 µM]	u	-1%	2
CCCCOc1ccccc1Cn1c(=O)sc2ccccc21	x	x	0%	-68*
CCOC(=O)c1cnc2ccc(OCC)cc2c1NCc1ccccc1OC	1%[15.4 µM]	32µM*	-1%	-35
CC(=O)c1cccc(OCc2cc(C(=O)N3CCC(N4CCCCC4)CC3)no2)c1	15%	-3%	0%	-81*
CCOC(=O)c1ccc(NC(=S)NNC(=O)c2cc(-c3cccnc3)nc3ccccc23)cc1	10%	-32%	-3%	-16
O=[N+]([O-])c1cccc(NC2=NCCC2)c1	0%[15.4 µM]	19%	1%	-64*
Cc1ccc(NC2=NCC(=O)N2C2CCCC2)cc1C	-30%[15.4 µM]	3%	-2%	-69*
Cc1ccc(C(=O)NNc2cc(N3CCCC3)nc(N3CCCC3)n2)cc1	7%	3%	0%	-62*
CN(C(=O)CSc1ncnc2sc3c(c12)CCCC3)C1CCS(=O)(=O)C1 (stereo unspecified)	11µM*	-4%	x	12
O=C1Cc2cc(CCN3CCN(c4nsc5ccccc45)CC3)c(Cl)cc2N1	x	x	4%	-107*
O=C(/C=C/c1ccc(Cl)c([N+](=O)[O-])c1)Nc1cccc(NC(=O)c2ccco2)c1	20%	35µM*	5%	-35
CC1CCC(C(C)C)C(OC(=O)Cn2c(-c3ccc(Br)cc3)[n+](C)c3ccccc32)C1 (stereo unspecified)	0%[15.4 µM]	7%	0%	-81*!
CCCCc1nc2cc(C(=O)NCc3nccn3CC)ccc2o1	-21%	-6%	-1%	5
O=C(Cc1ccc(S(=O)(=O)N2CCOCC2)s1)Nc1nc2c(s1)CCCC2	-38%	7.9µM*	0%	-31
N#C/C(=C\c1ccncc1)c1nc2ccccc2o1	16%[15.4 µM]	-2%	4%	12
CC1C(=O)N(Cc2ccccc2F)c2ccccc2N1C(=O)c1c(F)cccc1F (stereo unspecified)	-19%	u	-1%	-11
O=[n+]1c2c(n([O-])c3cc(F)c(N4CCCC4)cc31)CCC2	21%	40µM*	x	-3
COC(=O)[C@H](C)NC(=O)Nc1ccc(S(N)(=O)=O)cc1	5%	6%	-2%	-10
Cc1ccc(C)c(CSc2cn(CC(=O)N3CCCCCC3)c3ccccc23)c1	x	x	-2%	-5
C=CC[n+]1c(-c2ccc(Cl)cc2Cl)csc1Nc1c(C)n(C)n(-c2ccccc2)c1=O	2%	u	0%	-68*
CC1CCN(S(=O)(=O)c2ccc3nc(Nc4cccc(F)c4)ccc3c2)CC1	x	x	0%	-6
